Values joined by “and” are separate entries in the source; they are usually repeats but may differ in a detail not shown here. Equal values may be shown once. The whole screen tested about 5,500 compounds, of which about 2,000 (36%) were called active. Not shown: some 18% with an inconclusive outcome. No stated cut-off is given here; in the data, active means normalized growth mostly below about 0.91 (no sharp cut-off); inconclusive means no clear call, values can overlap the other calls; inactive means mostly above about 0.92. This is one part of the list.
Assay: chemical genetic growth profiling, strain panel (AID 1159580);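 further: tested at 20 µM; growth read once vehicle control cultures reached saturation at 30 °C; 1 = growth at the plate median or of vehicle wells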
Details: S. cerevisiae deletion strains, growth OD

Measured: normalized growth

NC(Cn1ccc(=O)c(O)c1)C(=O)O (configuration not stated)
inactive: locus YAL013W, strain DEP1, stronger effect = lower value 1.01 | locus YAL021C, strain ccr4, stronger effect = lower value 1 | locus YAL026C, strain drs2, stronger effect = lower value 1.04 | locus YAL030W, strain snc1, stronger effect = lower value 1.01 | locus YBL061C, strain skt5, stronger effect = lower value 1.03 | locus YBR009C, strain hhf1, stronger effect = lower value 0.992 | locus YBR021W, strain FUR4, stronger effect = lower value 1.01 | locus YBR023C, strain chs3, stronger effect = lower value 1.03 | locus YBR171W, strain sec66, stronger effect = lower value 1.03 | locus YBR229C, strain ROT2, stronger effect = lower value 1.02 | locus YBR231C, strain swc5, stronger effect = lower value 1.01 | locus YBR279W, strain paf1, stronger effect = lower value 1.03 | locus YCL011C, strain gbp2, stronger effect = lower value 1.03 | locus YCL016C, strain dcc1, stronger effect = lower value 1.04 | locus YCL029C, strain bik1, stronger effect = lower value 0.98 | locus YCL061C, strain MRC1, stronger effect = lower value 1.01 | locus YCL069W, strain vba3, stronger effect = lower value 1.01 | locus YCR088W, strain abp1, stronger effect = lower value 1.02 | locus YDL005C, strain med2, stronger effect = lower value 1.03 | locus YDL035C, strain GPR1, stronger effect = lower value 1.03 | locus YDL040C, strain nat1, stronger effect = lower value 1.02 | locus YDL074C, strain BRE1, stronger effect = lower value 1.03 | locus YDL101C, strain DUN1, stronger effect = lower value 1.02 | locus YDL134C, strain PPH21, stronger effect = lower value 1.01 | locus YDL185W, strain tfp1, stronger effect = lower value 0.978 | locus YDL192W, strain arf1, stronger effect = lower value 0.994 | locus YDR001C, strain nth1, stronger effect = lower value 1.02 | locus YDR069C, strain doa4, stronger effect = lower value 1.02 | locus YDR101C, strain arx1, stronger effect = lower value 1 | locus YDR137W, strain rgp1, stronger effect = lower value 1.05 | locus YDR150W, strain NUM1, stronger effect = lower value 1.01 | locus YDR159W, strain sac3, stronger effect = lower value 0.943 | locus YDR162C, strain NBP2, stronger effect = lower value 1.02 | locus YDR195W, strain ref2 1.01 | locus YDR297W, strain sur2, stronger effect = lower value 0.998 | locus YDR318W, strain mcm21, stronger effect = lower value 0.992 | locus YDR334W, strain swr1, stronger effect = lower value 1.02 | locus YDR335W, strain msn5, stronger effect = lower value 1.03 | locus YDR388W, stronger effect = lower value 0.993 | locus YDR392W, strain spt3, stronger effect = lower value 0.959 | locus YDR502C, strain sam2, stronger effect = lower value 1.01 | locus YEL003W, strain gim4, stronger effect = lower value 1 | locus YEL037C, strain rad23, stronger effect = lower value 1.02 | locus YEL061C, strain CIN8 (second series), stronger effect = lower value 1.03 | locus YEL061C, strain CIN8, stronger effect = lower value 1.01 | locus YER015W, strain faa2, stronger effect = lower value 1.01 | locus YER016W, strain bim1, stronger effect = lower value 1.05 | locus YER110C, stronger effect = lower value 0.969 | locus YER111C, strain swi4, stronger effect = lower value 1.02 | locus YER155C, strain BEM2 (second series), stronger effect = lower value 1.01 | locus YER155C, strain BEM2, stronger effect = lower value 1.01 | locus YER167W, strain BCK2, stronger effect = lower value 1.03 | locus YFR010W, strain ubp6, stronger effect = lower value 0.994 | locus YGL078C, strain dbp3, stronger effect = lower value 1.01 | locus YGL086W, strain mad1, stronger effect = lower value 1 | locus YGL167C, strain pmr1, stronger effect = lower value 1.02 | locus YGL173C, strain kem1, stronger effect = lower value 1 | locus YGL227W, strain vid30, stronger effect = lower value 1.05 | locus YGL240W, strain doc1, stronger effect = lower value 1 | locus YGL248W, strain PDE1, stronger effect = lower value 1.02 | locus YGL253W, strain hxk2, stronger effect = lower value 1.03 | locus YGR078C, strain PAC10, stronger effect = lower value 1.02 | locus YGR135W, strain pre9, stronger effect = lower value 1.02 | locus YGR229C, strain SMI1, stronger effect = lower value 1.02 | locus YGR252W, strain gcn5, stronger effect = lower value 1.07 | locus YHR013C, strain ard1, stronger effect = lower value 1.05 | locus YHR027C, strain rpn1, stronger effect = lower value 1.02 | locus YHR030C, strain SLT2, stronger effect = lower value 1.01 and 1.02 | locus YHR079C, strain IRE1 (second series), stronger effect = lower value 0.988 | locus YHR079C, strain IRE1, stronger effect = lower value 1.04 | locus YHR094C, strain hxt1, stronger effect = lower value 0.996 | locus YHR129C, strain ARP1, stronger effect = lower value 1.01 | locus YHR142W, strain chs7, stronger effect = lower value 1.03 | locus YHR200W, strain rpn10, stronger effect = lower value 0.991 | locus YIL066C, strain RNR3, stronger effect = lower value 1.02 | locus YIL073C, strain SPO22, stronger effect = lower value 0.978 | locus YIL125W, strain kgd1, stronger effect = lower value 1 | locus YIR030C, strain dcg1, stronger effect = lower value 0.986 | locus YJL092W, strain hpr5, stronger effect = lower value 1.01 | locus YJL095W, strain BCK1 (second series), stronger effect = lower value 1.03 | locus YJL095W, strain BCK1, stronger effect = lower value 1.02 and 1.01 | locus YJL115W, strain asf1, stronger effect = lower value 1.02 | locus YJL129C, strain trk1, stronger effect = lower value 1.03 | locus YJL134W, strain LCB3, stronger effect = lower value 1.01 | locus YJL154C, strain vps35, stronger effect = lower value 1.01 | locus YJL164C, strain tpk1, stronger effect = lower value 0.996 | locus YJL166W, strain qcr8, stronger effect = lower value 1.01 | locus YJL168C, strain set2, stronger effect = lower value 0.99 | locus YJL187C, strain SWE1 (second series), stronger effect = lower value 1.01 | locus YJL187C, strain SWE1, stronger effect = lower value 1.01 | locus YJR043C, strain POL32, stronger effect = lower value 1.01 | locus YJR066W, strain TOR1, stronger effect = lower value 0.98
